The values that follow come from publication PMC13083723 (Patterns, 2026).

SMILES strings stand for the structures. Out of some 5,400 compounds screened, about 190 (3.5%) showed an effect of 50% or more. Only a selection was taken, and strong results are over-represented in it overall. Positions of bridges follow the written chain, without caps; N, C: chain ends. Non-standard residues stand in square brackets, D forms with d. Residues, ends and D or L forms follow the SMILES beside them. *: point of attachment. X1 = CCC(C)C(N)C1=NC(C(=O)*)CS1; dOrn = NCCC[C@@H](N)C(=O)O

The test system of this experiment is Vero-E6. Description: primary screen, phospholipidosis by LipidTOX staining; higher = more effect of the substance. The note with it: 10 µM. Put shortly:
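Drug-induced phospholipidosis detected with HCS LipidTOX Red reagent in Vero-E6 cells. Compounds tested at 10 μM, with amiodarone (10 μM) as positive control and DMSO (0.1 v/v %) as vehicle.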
Turning to `Cc1cc(-c2ccccc2)nnc1NCCN1CCOCC1`, the result_ITMP is given as -1.84%.

For `COc1ccc(OCC2c3cc(OC)c(OC)cc3CCN2C(=O)c2cccc(Cl)c2)cc1` (centres unmarked), the result_ITMP is recorded as -4.92%.

As to `CN1[C@@H]2CC[C@H]1C[C@@H](OC(c1ccccc1)c1ccccc1)C2`, the result_ITMP was 35.6%.

On to `CN[C@@H]1[C@H](OC2[C@H](O[C@H]3[C@H](O)[C@@H](O)[C@H](NC(=N)N)[C@@H](O)[C@@H]3NC(=N)N)O[C@@H](C)[C@]2(O)C=O)O[C@@H](CO)[C@H](O)[C@H]1O` (some centres unmarked), for which the result_ITMP was -1.71%.

Turning to `CC[C@H]1[C@@H](O)C2C3CC[C@H]([C@H](C)CCC(=O)O)[C@@]3(C)CCC2[C@@]2(C)CC[C@@H](O)C[C@@H]12` (some centres unmarked), the result_ITMP is recorded as -3.95%.

Turning to `CO[C@@]12[C@@H]3NC3CN1C1=C(C(=O)C(N)=C(C)C1=O)[C@@H]2COC(N)=O` (some centres unmarked), the result_ITMP was 0.39%.

With `COc1ccc2cc1Oc1ccc(cc1)C[C@H]1c3c(cc4c(c3Oc3cc5c(cc3OC)CCN(C)[C@@H]5C2)OCO4)CCN1C`, the result_ITMP turned out to be 57%.

As to `CC[C@H](C)[C@H](NC(=O)[C@H](CCC(=O)O)NC(=O)[C@H](CCC(=O)O)NC(=O)[C@H](Cc1ccccc1)NC(=O)[C@H](CC(=O)O)NC(=O)CNC(=O)[C@H](CC(N)=O)NC(=O)CNC(=O)CNC(=O)CNC(=O)CNC(=O)[C@@H]1CCCN1C(=O)[C@H](CCCNC(=N)N)NC(=O)[C@@H]1CCCN1C(=O)[C@H](N)Cc1ccccc1)C(=O)N1CCC[C@H]1C(=O)N[C@@H](CCC(=O)O)C(=O)N[C@@H](CCC(=O)O)C(=O)N[C@@H](Cc1ccc(O)cc1)C(=O)N[C@@H](CC(C)C)C(=O)O`, the result_ITMP is given as 0.65%.

Take `CCN(CC)CCOC(=O)C(c1ccccc1)C1CCCCC1` (centres unmarked): the result_ITMP is reported as 52%.

For the compound `O=C(O)c1ccc(N[C@H]2O[C@H](CO)[C@@H](O)[C@H](O)[C@@H]2O)cc1`, the result_ITMP is given as -5.7%.

As to `C[C@H](CCC(=O)NCCS(=O)(=O)O)[C@H]1CC[C@H]2[C@@H]3[C@H](O)C[C@@H]4C[C@H](O)CC[C@]4(C)[C@H]3C[C@H](O)[C@]12C`, the result_ITMP is listed as -2.23%.

`Cc1c(CN(C)C(=O)/C=C/C2=CNC3=NC(=O)CCC3=C2)oc2ccccc12`: the result_ITMP is on record as -2.49%.

Take `Nc1ccc(S(=O)(=O)[N-]c2cnc3ccccc3n2)cc1`: the result_ITMP is reported as -3.26%.

With `CSc1ccc2c(c1)C(N1CCN(C)CC1)Cc1ccccc1S2` (centres unmarked), the result_ITMP was found to be 79.9%.

Regarding `CCCCCCCCCCCCCCCC(=O)OC[C@@H](NC(=O)C(Cl)Cl)[C@H](O)c1ccc([N+](=O)[O-])cc1`, the result_ITMP is -1.35%.

As to `CCCC(CCC)C(=O)NCc1ccc2c(cnn2-c2ccccc2OC)c1`, the result_ITMP came to 0.82%.

For `C[C@@H]1CN(CC(=O)Nc2ccc3c(c2)Cc2cccc(-c4cc(=O)cc(N5CCOCC5)o4)c2S3)C[C@H](C)O1`, the result_ITMP is listed as 4.24%.

Consider `Cc1ccc(Oc2ccccc2-c2csc(NC3=NCCCN3)n2)c(C)c1`, for which the result_ITMP is listed as 6.61%.

On to `CCCCCCCCCCCCCC(=O)[O-].CCCCCCCCCCCCCC(=O)[O-].NC1CCCCC1N.[Pt+2]`, for which the result_ITMP came out at 0.26%.

As to `CN(c1nccc(=O)[nH]1)C1CCN(c2nc3ccccc3n2Cc2ccc(F)cc2)CC1`, the result_ITMP was 0.52%.

With `COc1ccc2c3c([nH]c2c1)[C@H](CC(C)C)N1C(=O)[C@H](CCC(=O)OC(C)(C)C)NC(=O)[C@@H]1C3`, the result_ITMP was -1.42%.

Take `C[C@]12CC[C@@H](O)C[C@@H]1CC[C@@H]1[C@@H]2CC[C@]2(C)C(c3ccccc3)=CC[C@@H]12`: the result_ITMP is -2.07%.

`CN1CCC(=C2c3ccccc3CC(=O)c3sccc32)CC1`: the result_ITMP was 29%.

For the compound `C[C@]12CCC(=O)C=C1CC[C@@H]1[C@@H]2C(=O)C[C@]2(C)C(=O)CC[C@@H]12`, the result_ITMP is -0.84%.

As for `Cn1nccc1Nc1nccc(-c2ccn([C@H](CO)c3ccc(Cl)c(F)c3)c(=O)c2)n1` [R4A_0003897_001 / SPE_A20830788], the result_ITMP was found to be 1.66%.

With `CC(=O)Nc1ccc(C(=O)NC(C)(C)C)cc1`, the result_ITMP was determined as -9.36%.

Consider `CC(N)Cc1c[nH]c2ccc(OCc3cccs3)cc12` (centres unmarked), for which the result_ITMP stood at 55.2%.

With `C=CC(=O)Nc1cccc(Oc2nc(Nc3ccc(N4CCN(C)CC4)cc3)nc3ccsc23)c1`, the result_ITMP came out at 37.8%.

For `Clc1ccccc1CN1CCc2sccc2C1`, the result_ITMP is 5.84%.

Regarding `CCOc1ccc(-c2ccc(Cn3c(CC(C)(C)C(=O)[O-])c(SC(C)(C)C)c4cc(OCc5ccc(C)cn5)ccc43)cc2)cn1`, the result_ITMP is reported as 0.09%.

Take `COc1ccccc1N1CCN(CCN2C(=O)c3ccccc3C(C)(C)C2=O)CC1`: the result_ITMP is on record as 2.7%.

As for `O=C(c1ccc(-c2ccc(Cl)cc2)o1)N(Cc1ccccn1)c1ccc(N2CCNCC2)cc1`, the result_ITMP was determined as 104%.

Consider `CCC[C@@H]1C[C@@H](C(=O)N[C@H]([C@H]2O[C@H](SC)[C@H](O)[C@@H](O)[C@H]2O)[C@H](C)O)N(C)C1`, for which the result_ITMP is reported as -3.49%.

Regarding `Fc1cc(-c2cccc3ncc(-c4cnn(C5CCNCC5)c4)nc23)cc(F)c1CN1CCOCC1`, the result_ITMP came to 73.3%.

For `COc1cc2c(cc1O)C(CCc1ccc(Cl)cc1)N(C)CC2` (centres unmarked), the result_ITMP is given as 64%.

Take `COC1C(OC(=O)NC(=O)CCl)CCC2(CO2)C1C1(C)OC1CC=C(C)C` (centres unmarked): the result_ITMP is 11.3%.

As to `Clc1cccc(N2CCNCC2)c1`, the result_ITMP stood at 4.14%.

Turning to `CCn1cc(C(=O)[O-])c(=O)c2cc3c(cc21)OCO3`, the result_ITMP was determined as -4.34%.

In the case of `Cc1[nH]c(/C=C2\C(=O)Nc3ccc(S(=O)(=O)N(C)c4cccc(Cl)c4)cc32)c(C)c1C(=O)N1CCN(C)CC1`, the result_ITMP was 7.98%.

For the compound `C[C@H]1CC2C([C@@H](O)C[C@@]3(C)C2CC[C@]3(O)C(=O)COC(=O)CCC(=O)[O-])[C@@]2(C)C=CC(=O)C=C12` (some centres unmarked), the result_ITMP came out at -6.49%.

Take `COc1cc(Nc2c(C#N)cnc3cc(OCCCN4CCN(C)CC4)c(OC)cc23)c(Cl)cc1Cl`: the result_ITMP is 68%.

In the case of `CC(C)C[C@H](NC(=O)CNC(=O)[C@H](Cc1ccc(O)cc1)NC(=O)[C@H](CO)NC(=O)[C@H](Cc1c[nH]c2ccccc12)NC(=O)[C@H](Cc1c[nH]cn1)NC(=O)[C@@H]1CCC(=O)N1)C(=O)N[C@@H](CCCNC(=N)N)C(=O)N1CCC[C@H]1C(=O)NCC(N)=O`, the result_ITMP was 1.23%.

Take `Nc1ncccc1-c1nc2ccc(-c3ccccc3)nc2n1-c1ccc(C2(N)CCC2)cc1`: the result_ITMP was 91.9%.

As for `COc1cc(CN(CCN)C(=O)c2cccs2)ccc1OCc1ccccc1`, the result_ITMP turned out to be 85.4%.

For the compound `NC(=O)[C@@H]1CC[C@@H]2CN1C(=O)N2OS(=O)(=O)[O-]`, the result_ITMP was determined as -0.26%.

With `C#CC[C@H](c1nc2cc(Cl)ccc2c(=O)n1Nc1ccccc1)N(CCCN)C(=O)c1cccc(Cl)c1F`, the result_ITMP was found to be 68.4%.

Take `CN1CCC2=C(C1)C(c1ccccc1)c1ccccc12` (centres unmarked): the result_ITMP came out at 6.76%.

In the case of `C[C@H](N)C(=O)N[C@@]1(C(=O)O)C[C@@H](Sc2nnc[nH]2)[C@H]2[C@H](C(=O)O)[C@H]21`, the result_ITMP worked out at -1.74%.

Consider `CN1CCCC1CCSc1ccc(O)cc1` (centres unmarked), for which the result_ITMP came out at 2.34%.

For the compound `O=C([O-])C(=O)[O-].[NH-][C@@H]1CCCC[C@H]1[NH-].[Pt+4]`, the result_ITMP is 22.9%.

In the case of `CCN(CC)CCOC(=O)C(c1ccccc1)c1ccccc1`, the result_ITMP is reported as 3.73%.

As to `COC(=O)C1=C(C)NC(C)=C(C(=O)NCCCN2CCC(c3ccccc3)(c3ccccc3)CC2)C1c1ccc([N+](=O)[O-])cc1` (centres unmarked), the result_ITMP is 60.6%.

Regarding `COc1cc2ncnc(Nc3ccc(F)c(Cl)c3)c2cc1NC(=O)/C=C/CN1CCCCC1`, the result_ITMP was determined as 19.4%.

In the case of `COc1cccc(Nc2ncnn3ccc(CN4CC[C@@H](N)[C@H](O)C4)c23)c1`, the result_ITMP amounted to 59%.

As for `O=C([O-])C(O)Cc1ccc(O)c(O)c1` (centres unmarked), the result_ITMP is reported as 1.45%.

`COC(=O)[C@@]12OC[C@]34[C@H]([C@@H](O)[C@@H]1O)[C@@]1(C)CC(=O)C(O)=C(C)[C@@H]1C[C@H]3OC(=O)[C@H](OC(=O)/C=C(\C)C(C)C)[C@@H]24`: the result_ITMP is reported as -3.12%.

Turning to `CC1(C)S[C@@H]2[C@H](NC(=O)[C@H](NC(=O)N3CCN(S(C)(=O)=O)C3=O)c3ccccc3)C(=O)N2[C@H]1C(=O)[O-]`, the result_ITMP amounted to -2.91%.

For the compound `CCNC(=O)c1noc(-c2cc(C(C)C)c(O)cc2O)c1-c1ccc(CN2CCOCC2)cc1`, the result_ITMP is listed as -0.23%.

Take `Cc1ccc(C(=O)N(CCCN)[C@@H](c2nc3cc(Cl)ccc3c(=O)n2Cc2ccccc2)C(C)C)cc1`: the result_ITMP is reported as 75.7%.

Turning to `O=S(=O)([O-])CCS`, the result_ITMP worked out at -2.99%.

For `CC1(C)S[C@@H]2[C@H](NC(=O)C(C(=O)[O-])c3ccsc3)C(=O)N2[C@H]1C(=O)[O-]` (some centres unmarked), the result_ITMP was -2.7%.

Turning to `COc1cccc(CN2C[Si](C)(C)O[Si](C)(C)C2)c1`, the result_ITMP is listed as -1.81%.

In the case of `CC(C)c1nc(N(C)S(C)(=O)=O)nc(-c2ccc(F)cc2)c1/C=C/[C@@H](O)C[C@@H](O)CC(=O)[O-]`, the result_ITMP is recorded as -8.19%.

Turning to `CCC(C)C(N)C1=NC(C(=O)N[C@@H](CC(C)C)C(=O)N[C@H](CCC(=O)[O-])C(=O)N[C@H](C(=O)N[C@H]2CCCCNC(=O)[C@H](CC(N)=O)NC(=O)[C@@H](CC(=O)[O-])NC(=O)[C@@H](Cc3cnc[nH]3)NC(=O)[C@@H](Cc3ccccc3)NC(=O)[C@@H]([C@H](C)CC)NC(=O)[C@@H](CCCN)NC2=O)[C@@H](C)CC)CS1` (some centres unmarked) (X1-L[dE]IK[dOrn][dI][dF][dH][dD]N; lactam 4-C), the result_ITMP was -3.81%.

As for `NC(=O)C1CCCc2c1[nH]c1ccc(Cl)cc21` (centres unmarked), the result_ITMP was -0.07%.

Consider `CC(O)COC[C@H]1OC2O[C@H]3[C@H](O)[C@@H](O)C(O[C@H]4[C@H](O)[C@@H](O)C(O[C@H]5[C@H](O)[C@@H](O)C(O[C@H]6[C@H](O)[C@@H](O)C(O[C@H]7[C@H](O)[C@@H](O)C(O[C@H]8[C@H](O)[C@@H](O)C(O[C@H]1[C@H](O)[C@H]2O)O[C@@H]8COCC(C)O)O[C@@H]7COCC(C)O)O[C@@H]6COCC(C)O)O[C@@H]5COCC(C)O)O[C@@H]4COCC(C)O)O[C@@H]3COCC(C)O` (some centres unmarked), for which the result_ITMP is -3.69%.

For `O=C(NCCN1CCC2(CC1)C(=O)NCN2c1cccc(F)c1)c1ccc2ccccc2c1`, the result_ITMP came out at 55.1%.

With `COc1cc[nH]c2ncc(C(=O)C(=O)N3CCN(C(=O)c4ccccc4)C[C@H]3C)c1-2`, the result_ITMP is -6.29%.

For the compound `C[C@]12C=CC(=O)N[C@@H]1CC[C@@H]1[C@@H]2CC[C@]2(C)[C@@H](C(=O)Nc3cc(C(F)(F)F)ccc3C(F)(F)F)CC[C@@H]12`, the result_ITMP amounted to -3.63%.

As to `CN(C)CCOc1ccc(/C(=C(/CCCl)c2ccccc2)c2ccccc2)cc1`, the result_ITMP is listed as 20.4%.

Regarding `O=C(Nc1ncc(SCCN2CCCC2)s1)[C@]1(c2ccc(S(=O)(=O)C3CC3)cc2)C[C@H]1C1CCCCC1`, the result_ITMP came out at 55.8%.

Turning to `CCc1oc2ccccc2c1C(=O)c1ccc(OCC(=O)O)cc1`, the result_ITMP was found to be -9.49%.

On to `NC1=N[C@H]2[C@H](CCCCC(=O)O)SC[C@H]2N1`, for which the result_ITMP is listed as -5.63%.

Take `O=c1ccc2[nH]cc(C3=CCNCC3)c2[nH]1`: the result_ITMP is recorded as -1.73%.

On to `NCCCC(O)(P(=O)([O-])O)P(=O)(O)O`, for which the result_ITMP came out at 0.52%.

Regarding `O=c1ccn([C@@H]2O[C@H](COP(=O)([O-])OP(=O)([O-])OP(=O)([O-])O)C(O)C2O)c(=O)[nH]1` (some centres unmarked), the result_ITMP is listed as 0.02%.

As for `CN(C)[C@@H](CCOc1cccc2ccccc12)c1ccccc1`, the result_ITMP was 43.4%.
